{"source": "PubChem BioAssay AID651821", "about": "(The Scripps Research Institute Molecular Screening Center, 2012)", "note": "Screen size: about 370,000 compounds; about 4,700 (1.3%) were called active. This is one part of a sample in which actives are shown more often than they occur.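 How the source made its calls: active means inhibition above the plate cutoff, the mean of all test compounds on that plate plus 3 SD (cut at about 35% in these data); inactive means the rest.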"}
{"experiment": "small molecules binding CAG repeat RNA – biochemical, fluorescence, primary screen (AID 651821);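 further: 0% = DMSO alone and 100% = 100 µM mitoxantrone as full dye displacement; higher means more dye released from RNA so lower well fluorescence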", "details": "r(CAG) RNA repeat, TO-PRO-1 dye displacement fluorescence; at 3 µM; hits give high values"}
{"molecule": "Cc1noc(NS(=O)(=O)c2ccc(N3CC(O)=C(c4ccccc4)C3=N)cc2)c1C", "inhibition": "2.76% (inactive)"}
{"molecule": "Cc1cccc(NC(=O)c2cc3c(C)nn(-c4ccccc4)c3s2)c1", "inhibition": "11.1% (inactive)"}
{"molecule": "COc1cccc(CNCCc2c[nH]c3ccccc23)c1OCc1ccccc1F", "inhibition": "4.43% (inactive)"}
{"molecule": "O=C(O)c1ccc(N=NN2CCOCC2)cc1", "inhibition": "3% (inactive)"}
{"molecule": "CC(NCC(=O)Nc1cc(Cl)cc(Cl)c1)c1ccccc1", "note": "(configuration not stated)", "inhibition": "-5.58% (inactive)"}
{"molecule": "O=C(N/N=C/c1cccnc1)c1cc2ccccc2cc1O", "inhibition": "46.1% (active)"}
{"molecule": "O=C(Nc1ccc2ccccc2c1)Nc1ccc2snnc2c1", "inhibition": "47.6% (active)"}
{"molecule": "COc1ccc(NS(=O)(=O)c2cc(NC(=O)COc3ccccc3F)ccc2OC)cc1", "inhibition": "4.34% (inactive)"}
{"molecule": "Cc1ccc(NC(=S)NNC(=O)CSc2nnc(SCc3ccccc3Cl)s2)cc1", "inhibition": "47.2% (active)"}
{"molecule": "C[C@H](C(=O)N(C)c1ccccc1)[C@@H](O)c1ccc(Cl)cc1", "inhibition": "-1.76% (inactive)"}
{"molecule": "CC(=O)OC1CCC2(C)C(=CCC3C4CC(=O)N(O)C(=O)C4(C)CCC32)C1", "note": "(configuration not stated)", "inhibition": "5.82% (inactive)"}
{"molecule": "Cc1c(Cl)cccc1NC(=O)CC1SC(=NCC2CCCO2)NC1=O", "note": "(configuration not stated)", "inhibition": "-0.81% (inactive)"}
{"molecule": "COCCNC(=S)N(C)[C@H]1C[C@H]2c3[nH]c4ccccc4c3CCN2C[C@H]1[C@H](C)O", "inhibition": "0.81% (inactive)"}
{"molecule": "Cc1ccc(C(=O)/C=C/Nc2ccc(S(=O)(=O)Nc3onc(C)c3C)cc2)cc1", "inhibition": "48.3% (active)"}
{"molecule": "Cc1cc(C)c2nc(-c3cccnc3)cc(C(=O)Nc3ccc(S(=O)(=O)Nc4onc(C)c4C)cc3)c2c1", "inhibition": "80.4% (active)"}
{"molecule": "Cc1ccc(N=C2NC(=O)/C(=C/C=C/c3ccco3)S2)cc1C", "inhibition": "58% (active)"}
{"molecule": "O=C(N/N=C/c1cc(Cl)cc([N+](=O)[O-])c1O)C(O)(c1ccccc1)c1ccccc1", "inhibition": "75.8% (active)"}
{"molecule": "Cc1ccc([C@@H]2CC(=O)[C@@H]3CN(S(=O)(=O)c4ccc(C)cc4)[C@H](c4ccccc4F)C[C@@H]3N2S(=O)(=O)c2ccc(Cl)cc2)cc1", "inhibition": "9.69% (inactive)"}
{"molecule": "O=C(CSc1nnc(-c2ccccn2)n1-c1ccccc1)Nc1ccc2cn[nH]c2c1", "inhibition": "3.05% (inactive)"}
{"molecule": "COc1ccc(NS(=O)(=O)c2cc(C(=O)Nc3ccccc3C(=O)O)ccc2C)cc1", "inhibition": "74.6% (active)"}
{"molecule": "COC(=O)C1=C(C)N(Cc2ccc(C(F)(F)F)cc2)C(=NCc2ccccc2)NC1c1ccccc1C(F)(F)F", "note": "(configuration not stated)", "inhibition": "1.95% (inactive)"}
{"molecule": "NC(=O)Cc1ccc2sc(-c3ccccc3)nc2c1", "inhibition": "1.7% (inactive)"}
{"molecule": "CN(C)CCCCCN(C)Cc1cc2ccccc2o1", "inhibition": "-1.3% (inactive)"}
{"molecule": "Cc1ccc(C2NC(C(=O)O)CS2)cc1", "note": "(configuration not stated)", "inhibition": "0.84% (inactive)"}
{"molecule": "C=CCN(C)CC#Cc1ccccc1", "inhibition": "-0.11% (inactive)"}
{"molecule": "CCCCNC(=O)C[C@@H]1C(=O)N(CCc2ccc(Cl)cc2)C2=CCCC[C@]21C(=O)OCC", "inhibition": "0.46% (inactive)"}
{"molecule": "O=C(Nc1cccc(F)c1)c1coc(=O)c(Br)c1", "inhibition": "1.62% (inactive)"}
{"molecule": "CC(C)(C)n1nc(C2CC2)c(Br)c1NC(=O)c1ccccc1F", "inhibition": "2.68% (inactive)"}
{"molecule": "CC1(C)CC(=O)C=C(NCCN2CCNCC2)C1", "inhibition": "-4.08% (inactive)"}
{"molecule": "CC(=O)c1ccc(S(=O)(=O)NCC2CCN(C(=O)C(=O)c3cccs3)CC2)cc1", "inhibition": "2.35% (inactive)"}
{"molecule": "COc1ccc(S(=O)(=O)NC(C)c2ccccc2)cc1C(=O)N1CCCCC1", "note": "(configuration not stated)", "inhibition": "-7.44% (inactive)"}
{"molecule": "COc1ccccc1OCCn1c(SCC(N)=O)nc2ccccc21", "inhibition": "1.66% (inactive)"}
{"molecule": "Cc1cc(=O)[nH]c(SCC(=O)Nc2ccc(F)cc2F)n1", "inhibition": "7.71% (inactive)"}
{"molecule": "COc1cccc(CNC(=O)[C@H]2CCCN2C(=O)[C@H]2CCCN2C(=O)c2ccc(F)cc2)c1", "inhibition": "0.66% (inactive)"}
{"molecule": "Cc1c(NC(=O)c2cc(-c3ccc(Cl)s3)nc3ccccc23)c(=O)n(-c2ccccc2)n1C", "inhibition": "7.65% (inactive)"}
{"molecule": "O=C(CSc1nc2ccccc2s1)N=Nc1c(O)[nH]c2ccccc12", "inhibition": "10.6% (inactive)"}
{"molecule": "COc1cc(NS(=O)(=O)c2ccc(NC(=S)NC(=O)c3ccccc3)cc2)nc(OC)n1", "inhibition": "24.5% (inactive)"}
{"molecule": "COc1ccc(SSc2ccc(OC)cc2C(=O)O)c(C(=O)O)c1", "inhibition": "2.51% (inactive)"}
{"molecule": "Cc1nnc(NC(=O)Nc2ccc(Cl)c(Cl)c2)s1", "inhibition": "41.7% (active)"}
{"molecule": "COC(=O)C1CN(CC(C)C)CCS(=O)(=O)N1Cc1ccc(F)cc1", "note": "(configuration not stated)", "inhibition": "-0.73% (inactive)"}
{"molecule": "COC(=O)C[C@@H]1CC[C@H]2[C@@H](COc3ccc(NS(=O)(=O)CC(F)(F)F)cc3C(=O)N2C)O1", "inhibition": "2.52% (inactive)"}
{"molecule": "CC(=O)N1CCCN(C2=Nc3ccccc3Sc3ccccc32)CC1", "inhibition": "-1.49% (inactive)"}
{"molecule": "Cc1oc2c(F)c(F)c(F)c(F)c2c1S(=O)(=O)Nc1cccc(C(F)(F)F)c1", "inhibition": "53.7% (active)"}
{"molecule": "COCCNc1cc(NCCOC)c([N+](=O)[O-])cc1[N+](=O)[O-]", "inhibition": "1.02% (inactive)"}
{"molecule": "Cc1ccc(SC(C)C(=O)NCc2ccc(F)cc2)cc1", "note": "(configuration not stated)", "inhibition": "-0.76% (inactive)"}
{"molecule": "O=S1(=O)c2c(cccc2N2CCCCC2)O[C@H](COCc2ccccc2)CN1C1CC1", "inhibition": "5.4% (inactive)"}
{"molecule": "O=C(O)C1CCCN1S(=O)(=O)c1ccc(Br)cc1", "note": "(configuration not stated)", "inhibition": "-0.5% (inactive)"}
{"molecule": "O=C1OC(NC(=O)c2ccccc2)C(N2CCOCC2)=C1Cl", "note": "(configuration not stated)", "inhibition": "-0.63% (inactive)"}
{"molecule": "CCCCc1ccc(S(=O)(=O)NC(=O)C2(C)CCN2C(=O)c2ccccc2)cc1", "note": "(configuration not stated)", "inhibition": "32.5% (inactive)"}
{"molecule": "CC1(C(=O)NS(=O)(=O)c2ccc(Cl)cc2)CCN1C(=O)CC1CCCC1", "note": "(configuration not stated)", "inhibition": "9.21% (inactive)"}
{"molecule": "O=C(NCc1ccccc1)[C@H]1CCCN1C(=O)[C@H]1CCCN1C(=O)c1cc(F)cc(F)c1", "inhibition": "-2.08% (inactive)"}
{"molecule": "O=C(CCN1CCCCC1)N=Nc1c(O)[nH]c2ccccc12", "inhibition": "4.74% (inactive)"}
